According to PubChem BioAssay AID1259422 (The Scripps Research Institute Molecular Screening Center, 2018):
In all, about 640,000 compounds went through this assay and about 9,300 (1.5%) were called active. Many of the other results were omitted from the sample, so actives are more common in it than they were. Values without a mark were called inactive. Rule as the data show it: active = inhibition above about 32%; inactive = the rest.

assay: TEAD-YAP interaction inhibition, primary screen, TEAD-YAP interaction inhibitor project, luminescence, HEK-TIYL cells (AID 1259422); conditions: TEAD-Gal4/YAP UAS-luciferase luminescence, at 9.12 µM, stronger effect = higher value;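 also: 0% = median of test compound wells and 100% = reference inhibitor wells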

| Structure (SMILES) | inhibition |
| --- | --- |
| O=C(N/N=C/c1cc(Br)ccc1O)c1cc(-c2cccs2)[nH]n1 | 65.8% (active) |
| Brc1ccc2nc(-c3cccs3)cn2c1 | 37.5% (active) |
| O=C(CN1CCN(Cc2nc(-c3ccco3)cs2)CC1)NCc1ccc2c(c1)OCO2 | -0.64% |
| CCn1cc(CN[C@H]2C[C@H]3C(=O)N[C@@H](Cc4ccc(O)cc4)C(=O)N3C2)c(C)n1 | 9.24% |
| Cc1ccc(C)c2nc(SCC(=O)N3CC(=O)Nc4ccccc43)c(C#N)cc12 | -2.34% |
| Fc1ccc(CN2CCOCC2)cc1F | -5.29% |
| CCS(=O)(=O)c1ncc(Cl)c(C(=O)Nc2ccc(OC(F)F)cc2)n1 | -5.89% |
| Cc1ccc(/C=C2/SC(=O)N(CCC(=O)O)C2=O)cc1 | 19.7% |
| O=C(c1cccc(Cl)c1)N1CCN(c2ccc([N+](=O)[O-])c(N3CCOCC3)c2)CC1 | 13.5% |
| Cc1cc(/C=C2/SC(=O)N(C)C2=O)c(C)n1-c1ccc(I)cc1 | -24.8% |
| CCOc1ccc(C2C(C(=O)NC)=C(C)Nc3nc4ccccc4n32)cc1OC (configuration not stated) | -6.37% |
| C=C(C)CONC(=O)c1cnc2scc(C(C)(C)C)n2c1=O | -7.08% |
| O=[N+]([O-])C1CS(=O)(=O)C=C1N(Cc1ccccc1)c1ccccc1 (configuration not stated) | 39.5% (active) |
| COc1cc2c(cc1OC)C1CN3CCc4cc(OC)c(OC)cc4C3CN1CC2 (configuration not stated) | 5.47% |
| O=C(NCCCO)/C(=C/c1ccc([N+](=O)[O-])cc1)NC(=O)c1ccco1 | 1.95% |
| CC(C)N(CCNC(=O)c1ccnc(Nc2ccc(C(F)(F)F)cc2)c1)C(C)C | -16% |
| O=C(N/N=C/c1ccc2c(c1)OCO2)C12CC3CC(CC(C3)C1)C2 | -46.5% |
| O=C(Oc1ccc2c(c1)C(=O)c1cc(OC(=O)c3cccnc3)ccc1-2)c1cccnc1 | -14.7% |
| COCCNC(=O)c1ccc2c(c1)N=C(C)c1cc(C)ccc1S2 | 67.6% (active) |
| COc1cccc(/C=N/NC(=O)c2cc(-c3cccs3)[nH]n2)c1O | 68% (active) |
| COc1cccc(NC(=O)Cn2c(=O)c(C(F)(F)F)nc3ccccc32)c1 | 5.63% |

| Structure (SMILES) | inhibition |
| --- | --- |
| NC(=S)N/N=C/c1c(Sc2ccccn2)nc2ccccn2c1=O | -6.3% |
| COc1ccc(CCn2c(SCC(=O)N3CCN(c4ccccc4OC)CC3)nc3ccccc3c2=O)cc1OC | 36.9% (active) |
| CCOC(=O)C1CCN(C(=O)/C(=C/c2ccco2)NC(=O)c2ccc(C)c(C)c2)CC1 | 3.59% |
| CCCC(=O)Nc1ccccc1C(=O)O | -0.09% |
| COc1ccc2oc(=O)c(-c3csc(NC(=O)c4ccccc4)n3)cc2c1 | 1.86% |
| CCN1CCN(S(=O)(=O)c2ccc(F)c(C(=O)Nc3cccc(C)c3C)c2)CC1 | 3.75% |
| O=C1CCCC2=C1C(c1c(F)cccc1Cl)Nc1ccc(C(=O)c3ccccc3)cc1N2 (configuration not stated) | -16.1% |
| Nc1c(C(=O)c2ccc(Cl)cc2)sc2nc3c(cc12)CCCCCC3 | -9.12% |
| Cc1ccc2nc(-c3ccc(NC(=O)CCl)cc3)sc2c1 | 32% (active) |
| CSc1nnc(-c2ccncc2)n1CCCN1CCCC1=O | 58.9% (active) |
| O=C(Cn1cnc2ccc(Br)cc2c1=O)OC1CCCCC1 | -11.3% |
| COC(=O)c1cc(NC(=O)Nc2cc(Cl)ccc2OC)cc(C(=O)OC)c1 | 0.04% |
| Oc1ccc(CCNc2nc(Nc3ccc(N4CCOCC4)cc3)nc3c2ncn3-c2ccccc2)cc1 | 9.04% |
| COc1ccccc1N1CCN(CC(O)COc2ccc(C#N)cc2)CC1 (configuration not stated) | 0.33% |
| Cc1cncn(CC(=O)NCCc2csc(-c3ccccc3)n2)c1=O | -3.04% |
| Cc1ccc(-c2nc(-c3ccccc3Cl)no2)cc1 | -58.6% |
| COC(=O)CCC(=O)N1CCC(Oc2ccc(C(=O)NCCc3ccccc3)cc2)CC1 | 5.68% |
| CCOC(=O)c1cc(-c2nnc(-c3ccccc3)o2)c(C)nc1C | -1.76% |
| COc1ccccc1NC(=O)C(=O)NCc1ccc(Cl)cc1 | 1.06% |
| CC(=O)N1CCc2c(sc(NC(=O)CCS(=O)(=O)c3ccccc3)c2C#N)C1 | 3.65% |
| Cc1cc(O)cc2c1C(=O)/C(=C/c1cc3ccccc3o1)O2 | 71.4% (active) |

| Structure (SMILES) | inhibition |
| --- | --- |
| COc1ccc(OC(C)C(=O)Nc2cccc(Br)c2)cc1 (configuration not stated) | 5.3% |
| CCc1ccc(N/C(N)=N/c2nc(C)cc(C)n2)cc1 | 23.8% |
| Cc1ccc(S(=O)(=O)Nc2ccccc2C(=O)NN)cc1 | 12.8% |
| CC(=O)Oc1ccc(/C=C2\N=C(c3ccccc3F)OC2=O)cc1 | -4.17% |
| Cc1cc(C(=O)N(Cc2ccccc2)C(C)C2CC2)c(Cl)cc1Cl (configuration not stated) | -10.9% |
| Nc1nc(NCc2cccnc2)nc2c1ncn2-c1ccsc1 | -5.56% |
| Cc1cccc(NC(=O)CC2SC(=Nc3ccccc3)NC2=O)c1 (configuration not stated) | 3.61% |
| Cc1ncn(-c2ccc(Nc3ncc4cccc(-c5ccc6scnc6c5)c4n3)cc2)n1 | 3.89% |
| c1cncc(Nc2nc(NCc3nc4ccccc4[nH]3)c3ncn(-c4ccsc4)c3n2)c1 | 84.1% (active) |
| Fc1ccc(CSc2nc(NCc3ccccc3)c3ccccc3n2)cc1 | -9.53% |
| N#CC1=C(N)Oc2n[nH]c(-c3ccc(Cl)cc3)c2C1c1ccc2c(c1)OCO2 (configuration not stated) | 12.5% |
| CCC(=O)Nc1ccc(-c2nc3ccccc3o2)cc1 | 3.84% |
| CCN1CCN(c2ncc(C(=O)Nc3ccc(OC)c(Cl)c3)c3ccccc23)CC1 | -15.1% |
| O=C(NCCc1ccsc1)Nc1ccccc1F | -29.3% |
| Cc1ccc(/C=N/NC(=O)c2cccc(F)c2)c(O)c1 | -36.3% |
| CCC(CC)=NNC(=O)c1cc(C)nc2ccccc12 | 48.1% (active) |
| CCC(=O)N[C@@H]1c2ccccc2C2(CCN(Cc3cn[nH]c3-c3ccccc3)CC2)[C@H]1OC | -3.33% |
| Cc1cc(C(=O)N2CCN(c3cccc(Cl)c3)CC2)ccc1[N+](=O)[O-] | 3.11% |
| Cc1c(Cl)cccc1NC(=O)c1sc2nc3c(cc2c1N)C(=O)CCC3 | 41.4% (active) |
| O=C(c1ccc2nc(N3CCCCC3)sc2c1)N1CCN(c2ccccc2)CC1 | -69.3% |
